BRCA1 expr act: qHTS Assay to Identify Small Molecule Activators of BRCA1 Expression; AID 624202, 2012; MCF7-BRCA1-FFLuc reporter, luminescence, 48 h; response scale: scaled: vehicle 0%, 10 µM genistein 100%; Potency, µM (series often up to 46.1 µM), for inactives: at the highest dose activation, hits mostly activators; hit rate 1.1% among 380,000; note: potency is the fitted concentration of half-maximal effect; nearly all actives have a fitted effect of over 80% in size
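48 h compound treatment of MCF7-BRCA1-FFLuc cells (phenol-red free MEM, 37 °C), then 15 min with luciferase substrate and luminescence imaging.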
a7 integrin act: qHTS for Activators of Integrin-Mediated Alleviation for Muscular Dystrophy; hit rate 0.064% among 350,000; Potency, µM (highest dose often 38.3 µM), inactives show at the highest dose activation, hits mostly activators; alpha7betagal myoblasts, beta-gal FDG fluorescence, 48 h;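 note: potency is the fitted concentration of half-maximal effect; 100% = response of the positive control SU9516; nearly all actives have a fitted effect of over 60% in size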
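Alpha7betagal+/- myoblasts (passage 13) were plated 16-24 hr, then exposed to compounds (1:260 dilution of DMSO stock) for 48 hours at 37C. After MPER lysis, β-galactosidase reporter activity was read as FDG fluorescence (ex 480/em 540) after 30 minutes.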
IL2 activator: qHTS of IL-2 Activators; IL-2 activation reporter assay, cell-based qHTS; stimulated with anti-CD3/CD4/CD28 beads; in transgenic mouse T cells; hit rate 0.065% among 360,000; activation, % (series mostly up to about 46 µM); in the data active = activation above about 50%; inconclusive = mostly about 30% to 49%; note: 0% is about no effect
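EGFP and DsRed fluorescence is measured by plate cytometry in unstimulated transgenic mouse T cells exposed to compound for 60 minutes, then stimulated 18 hours at 37 degrees C with anti-CD3/anti-CD4 beads plus anti-CD28.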
PKM2 act: qHTS Assay for Activators of Human Muscle isoform 2 Pyruvate Kinase | hit rate 0.34% among 260,000 | Potency, µM (highest dose often 57.5 µM), inactives show top-dose activation, hits mostly activators | purified PKM2, Kinase-Glo ATP luminescence, activation; response scale: 0% is enzyme alone, no compound; note: potency is the fitted concentration of half-maximal effect; % is set by controls: 0 for no effect and ±100 for the full control effect; nearly all actives have a fitted effect of over 55% in size
Target sequence (P14618 whole entry, looked up, canonical isoform): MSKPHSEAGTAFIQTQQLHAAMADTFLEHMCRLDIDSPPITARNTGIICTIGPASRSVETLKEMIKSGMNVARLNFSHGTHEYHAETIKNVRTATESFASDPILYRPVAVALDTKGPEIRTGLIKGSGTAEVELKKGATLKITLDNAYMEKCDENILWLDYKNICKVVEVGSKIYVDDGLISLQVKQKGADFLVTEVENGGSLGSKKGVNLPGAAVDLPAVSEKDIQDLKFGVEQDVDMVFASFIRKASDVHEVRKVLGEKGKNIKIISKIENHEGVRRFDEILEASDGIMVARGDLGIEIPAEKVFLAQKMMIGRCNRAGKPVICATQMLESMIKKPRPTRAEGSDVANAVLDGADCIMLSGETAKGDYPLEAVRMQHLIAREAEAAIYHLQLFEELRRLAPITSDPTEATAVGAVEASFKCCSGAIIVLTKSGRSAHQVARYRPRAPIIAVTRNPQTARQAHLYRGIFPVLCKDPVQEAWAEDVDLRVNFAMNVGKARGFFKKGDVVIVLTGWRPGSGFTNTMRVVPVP
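Kinase-Glo luminescence reports ATP generated from ADP (0.1 mM) and PEP (0.5 mM) by purified hPK-M2 after 1 h at room temperature, pH 7.2 imidazole buffer; intermediate enzyme activity allows detecting inhibitors and activators.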
Apoferritin bind: qHTS Assay for Identification of Novel General Anesthetics; hit rate 0.074% among 350,000; Ferritin light chain (Equus caballus), P02791; apoferritin/1-aminoanthracene competitive binding, fluorescence; Potency, µM (top dose mostly 77.5 µM), for the others: at the highest dose activity change, negative = displacement, usual class: inhibitors; note: potency is the fitted concentration of half-maximal effect; % is set by controls: 0 for no effect and ±100 for the full control effect; nearly all actives have a fitted effect of over 20% in size
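Probe: 1-aminoanthracene (50% saturated, PBS). Protein: horse-spleen apoferritin, 10 uM. Incubation: 10 min, room temperature. Detection: 380 nm excitation, 535 nm emission. Analysis: normalized response, four-parameter Hill.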
The depositor's hits bear a star; [ ] = dose if it differs, or a comment. Compounds with a hit are over-represented: about 1.3% of the library has one in this group of screens. Unless noted, calls come from the whole dose curve; as a rule, active = well fitted curve in the direction sought with a large enough effect; inconclusive = small, poorly fitted or top-dose-only effect, or another doubt; inactive = no such curve, though single readings can be large; an effect the other way counts as inactive or inconclusive.

Results for O=S(=O)(NCC(c1ccco1)N1CCOCC1)c1ccc(Cl)cc1 (stereo not given) ?
BRCA1 expr act: -5.1%; a7 integrin act: 14.1µM*; IL2 activator: 1.0; PKM2 act: 3.3%; Apoferritin bind: -4.7%

Results for COc1ccc(Nc2nc(C)c(C(C)=O)s2)cc1 ?
BRCA1 expr act: 12.6µM*; IL2 activator: -0.1

How did Cc1ccccc1OCC(=O)Nc1ccc2c(c1)C(=O)c1ccccc1C2=O do in these assays?
BRCA1 expr act: 5.01µM*; a7 integrin act: -10.1%; IL2 activator: -1.8; PKM2 act: -7.0%; Apoferritin bind: -16.5%

How did Cc1c(C(=O)N2CCN(C)CC2)oc2c1C(=O)CC(C)(C)C2 do in these assays?
BRCA1 expr act: 5.3%; a7 integrin act: -13.7%; IL2 activator: 0.2; PKM2 act: -23.7%; Apoferritin bind: 8.1%

What do the screens show for `Nc1ccc(S(=O)(=O)c2ccc(N)c(N)c2)cc1`?
BRCA1 expr act: 7.8%; a7 integrin act: 40.0%; IL2 activator: 0.8; PKM2 act: 28.2µM*; Apoferritin bind: -11.0%

Results for Cc1cc(C)c(NC(=O)C2CCN(C(=O)N3CC(C)Oc4ccc(Cl)cc43)CC2)c(C)c1 (stereo not given) ?
Apoferritin bind: -15.1%

Results for CCOC(=O)c1c(C)[nH]c(C=Nc2ccc(OC)cc2)c1O ?
BRCA1 expr act: 6.31µM*; a7 integrin act: 7.7%; IL2 activator: 1.4; PKM2 act: -4.5%; Apoferritin bind: -0.6%

Results for Cn1nccc1C(=O)OCC(=O)Nc1nc(-c2ccccc2)cs1 ?
BRCA1 expr act: 66.4%; a7 integrin act: 0.0%[7.66 µM]; IL2 activator: -1.8; PKM2 act: 15.8%; Apoferritin bind: -23.6%

What do the screens show for `CCCCC#CC1C=CC(OC(C)=O)C(COC(C)=O)O1` (stereo not given)?
Apoferritin bind: -8.7%[15.3 µM]

What do the screens show for `CN(C)C1C(=O)C(C(N)=O)C(=O)C2(O)C(=O)C3C(=O)c4c(O)ccc(Cl)c4C(O)C3CC12` (stereo not given)?
Apoferritin bind: 26.4%

How did CCOC(=O)c1ccc(NCCOC)c([N+](=O)[O-])c1 do in these assays?
BRCA1 expr act: 12.6µM*; a7 integrin act: -26.6%; IL2 activator: 0.9; PKM2 act: 4.6%; Apoferritin bind: -11.5%

What do the screens show for `C=CCn1cccc(C(=O)Nc2ccc(OC)c(Cl)c2)c1=O`?
BRCA1 expr act: 55.1%; a7 integrin act: -32.9%; IL2 activator: -0.7; Apoferritin bind: -9.8%

How did CC(=O)Nc1sc(N/N=C/c2ccccc2F)nc1-c1ccc(C)cc1 do in these assays?
BRCA1 expr act: 35.5%; a7 integrin act: -9.9%; IL2 activator: -0.3; PKM2 act: 10µM*; Apoferritin bind: -11.6%

What do the screens show for `Cc1ccc(N2NC(=O)/C(=C/c3ccc(-c4ccc(Cl)c(C(=O)O)c4)o3)C2=O)cc1`?
BRCA1 expr act: 4.9%; a7 integrin act: 0.0%; IL2 activator: -1.1; PKM2 act: -6.5%; Apoferritin bind: -6.6%

Results for O=C(CSc1nc(-c2ccc(F)cc2)[nH]c1-c1ccccc1)Nc1ccccc1 ?
Apoferritin bind: 0.9%

Results for CCOC(=O)c1ccc(N=NN(C)C)cc1 ?
BRCA1 expr act: 12.6µM*; a7 integrin act: 0.0%; IL2 activator: -2.9; PKM2 act: -0.8%; Apoferritin bind: -6.3%

What do the screens show for `Clc1ccccc1CN1CCN(/N=C/C=C\c2ccco2)CC1`?
BRCA1 expr act: inconclusive; a7 integrin act: -14.8%; IL2 activator: 0.5; PKM2 act: -0.3%; Apoferritin bind: -13.7%

What do the screens show for `O=C(NCC1CCCO1)Nc1ccc(Cl)cc1` (stereo not given)?
BRCA1 expr act: 10µM*; a7 integrin act: -14.7%; IL2 activator: 0.0; PKM2 act: 12.4%; Apoferritin bind: -3.4%

How did CC(C)C(=O)Nc1ccc(-c2csc(-c3ccccc3)n2)cc1 do in these assays?
BRCA1 expr act: 5.01µM*; a7 integrin act: 15.5%; IL2 activator: -3.9; PKM2 act: -4.4%; Apoferritin bind: -6.0%
